# Screening data: PubChem BioAssay, National Center for Advancing Translational Sciences (NCATS)
# The list is not random: actives were taken first. Their share in the collection is about 6.5%.
# MARV entry inh – qHTS for inhibitors of binding or entry into cells for Marburg Virus; 300,000 tested, 1.8% active; AID 540276, 2011; Potency, µM (series often up to 37.8 µM), hits mostly inhibitors; Marburg virus pseudotyped entry inhibition, cell reporter; calls by dose curve; tested in HEK293 cells
# VACV Venus inh – qHTS for Stage-Specific Inhibitors of Vaccinia Orthopoxvirus: Venus Reporter Primary qHTS; Vaccinia virus Venus reporter expression, fluorescence; Potency, µM (series often up to 36.5 µM), most hits filed as inhibitors; 330,000 tested, 0.46% active; AID 720580, 2013; calls by dose curve; tested in A549 cells; further: nearly all actives have a fitted effect of over 30% in size
# HCMV inh – qHTS Assay for inhibitors of the human cytomegalovirus (HCMV); HFF cells, HCMV-luciferase reporter, 72 h; hits give low values; activity change, negative = inhibition, % at 57.5 µM; 410,000 tested, 4.5% active; AID 1259415, 2018; in the data active means activity change below about -60%; inconclusive means no clear call, values can overlap the other calls; inactive means above about -39%
#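 Compounds were evaluated in HFFs infected with an HCMV luciferase reporter virus (MOI 1 PFU/cell). Luciferase in lysates collected 72 h post infection served as the replication measure.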
# LASV entry inh – qHTS for Inhibitors of binding or entry into cells for Lassa Virus; Lassa virus pseudotype entry inhibition, cell reporter; AID 540256, 2011; 300,000 tested, 1.2% active; Potency, µM (top dose mostly 37.9 µM), hits mostly inhibitors; calls by dose curve; tested in HEK293 cells; further: nearly all actives have a fitted effect of over 50% in size
# VACV mCherry inh – qHTS for Stage-Specific Inhibitors of Vaccinia Orthopoxvirus: mCherry Reporter Primary qHTS. Vaccinia virus mCherry reporter infection, fluorescence. Potency, µM (top dose mostly 36.5 µM), hits mostly inhibitors. 310,000 tested, 0.63% active. AID 720579, 2013; calls by dose curve; tested in A549 cells; further: nearly all actives have a fitted effect of over 35% in size
# FMDV inh – High Throughput Screening for Foot and Mouth Disease Virus Antivirals; Potency, µM (titrated, usually from 57.9 µM), usual class: inhibitors; AID 1159524, 2015; 410,000 tested, 1.2% active; FMDV antiviral cell-based qHTS; calls by dose curve; tested in HEK293T cells; further: read-out not given here; nearly all actives have a fitted effect of over 45% in size
# Numbers stand for hits; - = inactive; ? = inconclusive; . = no result given.
SMILES,MARV entry inh,VACV Venus inh,HCMV inh,LASV entry inh,VACV mCherry inh,FMDV inh
Cc1ccccc1-[n+]1c(-c2ccccc2)cc(-c2ccccc2)cc1-c1ccccc1,.,?,-96,.,-,10µM
c1ccc(N2CCN(c3c4c(nc5ncnn35)CCC4)CC2)cc1,?,.,-62,-,.,?
C/C(=N\NC(=O)c1ccccc1Cl)c1ccccn1,.,?,-97,.,?,-
CCn1ncc(/C=C/C(=O)Nc2c(C)nn(Cc3ccc(Cl)cc3Cl)c2C)c1C,?,-,-103,?,-,-
O=c1[nH]cnc2c1sc1nc(-c3ccccc3)c3c(c12)CCCC3,?,-,-,-,-,-
COc1ccc(C(=O)NCC2Cc3cc(F)cc(-c4cncnc4)c3O2)cc1 (centres undefined),.,-,.,.,-,-
Cc1nn(Cc2ccccc2)c(Cl)c1C(=O)Nc1ccc(OC(F)(F)F)cc1,-,-,-68.8,-,-,-
CCOC(=O)N1C(=O)[C@](c2ccc(Cl)cc2)(C(C)C)N1C(=O)OCC,.,?,-90.0,.,10µM,28.2µM
CCC[C@H]1[C@@H](NS(=O)(=O)c2ccc(Cl)cc2)CC[C@@]23CCCN2C(=O)CCC[C@@H]13,.,.,-,.,.,.
COC(=O)c1scc(-c2ccc(C)cc2)c1S(=O)(=O)N1CCN(c2ccccc2F)CC1,.,-,-,-,-,-
Oc1cccc(-c2nnc(-c3cccc(O)c3)nn2)c1,?,-,-,?,-,8.91µM
O=C1C(n2cccc2)c2ccccc2N1Cc1ccc(C(F)(F)F)cc1 (centres undefined),.,.,-,.,.,.
Cc1ccc2c(c1)N=C(c1ccc(Cl)cc1)CO2,?,?,-102.3,-,?,-
Cc1cccn2c(=O)c(C(=O)NCc3cccc(F)c3)cnc12,.,?,-,-,?,-
Cc1ccc(Cn2c(=O)n(-c3ccccc3)c(=O)c3ccc(C(=O)NCc4ccco4)cc32)cc1,-,?,-61,-,?,-
CC(C)Oc1ccc(CN2CCC2(C)C(=O)Nc2cccc3cccnc23)cc1 (centres undefined),.,-,-77.9,.,-,-
O=C(COc1cccc(Cl)c1)N1CCC(c2nc3ccccc3s2)CC1,-,-,-,-,-,-
Cc1ccccc1NC(=O)CSc1nc(-c2ccccc2)cn1-c1ccccc1F,.,-,-,?,-,-
O=c1[nH]c2ccccc2n1C1CCN(C(c2ccccc2OC(F)(F)F)c2nnnn2Cc2ccccc2)CC1 (centres undefined),.,-,-69,.,-,?
Cc1ccc(C)c(N2CCN(C(=O)c3cc(S(=O)(=O)N4CCCC4)c[nH]3)CC2)c1,.,-,-,-,-,-
COc1cc(=O)n2c(c1C(=O)NCc1ccco1)CCN(Cc1cccc(Cl)c1)CC2,.,-,.,.,-,-
O=C(C1=C(C(=O)N(C2CCCCC2)C2CCCCC2)CCCC1)N1CCCCC1,-,.,.,.,.,.
CN(C)c1ccc(CC2CCc3ccccc32)cc1 (centres undefined),.,-,.,.,-,.
Nc1cc(=O)nc(SCC(=O)Nc2ccc(F)cc2)n1CCc1ccccc1,-,-,-,-,-,-
COc1cc(C(C)=NNC(=O)c2ccncc2)ccc1O,-,-,-101,-,-,-
SMILES,MARV entry inh,VACV Venus inh,HCMV inh,LASV entry inh,VACV mCherry inh,FMDV inh
O=C(c1cnn2c1NC(c1ccco1)CC2C(F)(F)F)N1CCN(c2cccc(Cl)c2)CC1 (centres undefined),?,?,-,12.6µM,.,?
Nc1ccc(N2CCCC2)c(S(=O)(=O)Nc2cccc(C(F)(F)F)c2)c1,-,-,-69,-,-,-
O=C(COc1ccccc1)NC(NC(=S)Nc1ccccc1C(=O)O)C(Cl)(Cl)Cl (centres undefined),?,-,-,-,-,-
CC1=[N+](C)c2c(ccc3cccnc23)C1(C)C,?,-,-107.8,5.62µM,-,?
COc1ccc(/C=C/C(=O)C(C(N)=O)=C2SCCS2)cc1,-,-,-101,-,?,-
CCOC(=O)c1cc(-c2ccc(F)cc2)n(CCC(=O)Nc2ccccc2OC)c1C,.,-,-,-,-,-
Fc1ccc(Nc2ncnc3c2nc2n3CCCCC2)c(F)c1,.,-,-,-,-,-
Cc1ccc(N2C(N)=NC(N)=NC23CCCC3)c(C)c1,-,-,-67,-,.,-
C[C@]12CC[C@H]3C(CCC4(O)CC(O)CC[C@]34C=O)C1=CC[C@H]2c1ccc(=O)oc1 (some centres undefined),.,.,-99,.,.,-
Cc1ccc(-n2nc3ccc(N)cc3n2)c(C)c1,.,.,-,.,.,-
O=C(Nc1cc(S(=O)(=O)N2CCOCC2)ccc1N1CCOCC1)c1cc2c(s1)CCC2,-,-,?,?,-,-
Cc1ccc2c(c1)N(C=Nc1c(C)cccc1Cl)C(c1ccccc1)c1cccn1-2 (centres undefined),.,.,-,.,.,.
CC(C)COC(=O)c1ccc2[nH]c(O)c(C=Nc3ccc(S(N)(=O)=O)cc3)c2c1,.,.,.,0.996µM,.,.
COc1cccc(OC)c1OCCOc1ccc(C(=O)c2ccccc2)cc1,?,-,-65.8,?,-,31.6µM
COc1ccc(C2C(C#N)=C(N)N(c3ccccc3C#N)C3=C2C(=O)CCC3)cc1CN1CCCC1 (centres undefined),5.8µM,-,-,-,-,-
O=C(CSc1nnc(-c2ccc(OC(F)F)cc2)o1)N1CCOCC1,-,?,-,-,15.8µM,.
Cc1ccc(S(=O)(=O)N(CC(=O)N/N=C\c2cccs2)c2cccc3cccnc23)cc1,-,-,-63,?,-,-
On1onc2c3cc(-c4ccccc4)nc3ccc21,?,?,-108.0,?,3.16µM,-
CCC(=O)NC(c1ccco1)c1cc(Cl)c2ccccc2c1O (centres undefined),.,.,?,.,.,-
CCC(=O)Nc1ccc(C(=O)OCc2ccccc2)cc1,?,-,-,-,-,-
COc1cccc(CNC(=O)CCc2c(C)nc3c4c(C)cc(C)nc4nn3c2C)c1,-,-,-,-,-,-
COc1ccc(C(=O)N/N=C(\C)c2ccccn2)cc1OC,6.3µM,?,-112,5.6µM,2.2µM,?
CCOC(=O)c1ccc2nc(NC(=O)c3cccs3)sc2c1,4.5µM,-,-,?,?,-
COc1ccc(C2CC(=O)N(Cc3ccc(F)cc3)c3ccccc3S2)cc1OC (centres undefined),-,-,-,.,-,40µM
Cc1nc2ccc(S(=O)(=O)NC(C(=O)NCc3ccco3)C(C)C)cc2s1 (centres undefined),.,-,-64,.,-,-
CC(C)OC(=O)c1ccc(NCc2cc(O)ccc2O)cc1,2µM,-,-63,13µM,?,6.3µM
COc1ccc(C2=CC(=O)N(CCN)C2)cc1,.,.,-,.,.,.
